Data published in PubChem BioAssay (NCI).
The panel holds about 83,000 compounds, 20% with a hit somewhere; the sample as a whole holds those more often.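 Step 1: grow cells in 96-well plates. Step 2: add test compound at a single concentration. Step 3: incubate 48 h. Step 4: record percent growth.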 Unmarked numbers belong to inactive results. Activity calls are given as the source filed them. The calls were made as follows: active = growth percent below 10; inactive = the rest.

System: RXF 393 renal
Experiment: NCI-60 one-dose screen, 48 h (100 = growth as untreated, 0 = no growth, -100 = all killed)
Conditions: 10 µM unless noted

SMILES	growth
CC(C)(C)n1cc(-c2ccnc(NCCCNS(=O)(=O)c3cccc(F)c3)n2)c(-c2ccc(Cl)c(O)c2)n1	105%
COc1cccc2cc(-c3cc4ccccc4[nH]3)/c(=N\NC(=O)c3ccc(Cl)cc3)oc12	45.9%
Nc1nc(Nc2ccccc2SSc2ccccc2Nc2nc(N)nc(-c3ccc4ccccc4c3)n2)nc(-c2ccc3ccccc3c2)n1	79.5%
O=C(CN1CCN(c2cc(=O)n(-c3ccccc3)c3ccccc23)CC1)Nc1nc(-c2ccccc2)cs1	76.9%
CC(=O)Nc1cccc(Nc2nc(N[C@H](C)c3ccccc3)c3ccccc3n2)c1	-5.79% (active)
CNC1CCc2c(sc(NC(=O)c3ccc(C(C)(C)C)cc3)c2C(N)=O)C1 (stereo not drawn)	59.5%
COc1cc(OC)cc(C(=O)Nc2cccc(C#Cc3cccc4[nH]nc(N)c34)c2)c1	-19.4% (active)
COc1ccccc1-n1cc(C#N)c(N)c1C(=O)c1ccc(Br)cc1	85.8%
Nc1nc(-c2cccc([N+](=O)[O-])c2)c(N=Nc2ccccc2)s1	-16.3% (active)
COc1ccc(-c2nc3ccc(-c4nnc(SCC(=O)Nc5ccc(C(=O)/C=C/c6ccc(Cl)cc6)cc5)o4)cc3[nH]2)cc1	98.2%
CCCCCCCn1cc2c(NCCc3ccccc3)ncnc2n1	104%
COc1ccc(-c2nc3cc(Cl)c(Cl)cc3n2CC(=O)N=Nc2c(O)[nH]c3ccc(OC)cc23)cc1	-29.8% (active)
CN1CCN(Cc2ccc(NC(=O)c3cncc(C#Cc4cnn5cccnc45)c3)cc2C(F)(F)F)CC1	-76.5% (active)
